“And” between values parts separate entries of the source, which are not always exact repeats. Equal entries are not always repeated. Values without a mark were called inactive. A call without a number means that no potency is given here. The source made the active and inactive calls. The call rests on the fitted dose curve; in most records, active means well fitted activation curve with a large enough effect in the repeat runs; inconclusive means weak or mixed curves; inactive means flat fitted curve, though single readings scatter.
Potency means the concentration at half of the fitted maximal effect.

This experiment can be described thus: Caspase-3/7 induction in CHO-K1 cells by small molecules, qHTS assay (AID 1346980). Further: nearly all actives have a fitted effect of over 15% in size. Conditions: CHO-K1 caspase-3/7 induction, Caspase-Glo luminescence, 17 h; series mostly up to 92.4 µM. An excerpt:
National Center for Advancing Translational Sciences [NCATS]
NIH Chemical Genomics Center [NCGC]
U.S. Environmental Protection Agency [EPA]
National Institutes of Environmental Health Sciences [NIEHS]
National Toxicology Program [NTP]
Apoptosis is a process of programmed cell death and plays a central role in the development of multicellular organisms. It is a highly regulated process and induces cell death by activating caspases, which are the members of cysteine aspartic acid-specific protease (caspase) family. Caspases involved in apoptosis are classified by their mechanism of action as initiator caspases (caspase-2, -8, -9 and -10) and executioner caspases (caspase-3, -6, and -7). Inhibition of apoptosis results in number of cancers, autoimmune diseases, inflammatory diseases and viral infection. To identify small molecule compounds that induce apoptosis, a homogeneous, luminescent Caspase-Glo 3/7 assay was used. Wild type CHO-K1 cells were used to screen Tox21 libraries for identifying caspase-3/7 activity inducers.
CHO-K1 cells were dispensed at 1,500 per well in 5uL of culture medium into white solid bottom 1536-well plates (Corning Life Sciences, Corning, NY) using a Multidrop Combi (Thermo Scientific, Waltham, MA) dispenser. The assay plates were incubated at 37 C and 5% CO2 for 5hr, and then 23nL of compounds dissolved in DMSO and positive control were transferred using a Pintool station (Wako, San Diego, CA). The assay plates were incubated at 37C and 5% CO2 for 17hr. For caspase-3/7 activity read, 4uL of Caspase-Glo 3/7 reagent (Promega Corporation, Madison, WI) was added to each well of the assay plates using Flying Reagent Dispenser (FRD, Aurora Discovery, San Diego, CA) and incubated the assay plates at room temperature for 30min. The luminescence signal was quantified using a ViewLux plate reader (Perkin Elmer, Shelton, CT).
Background: Quantitative high-throughput screening tests each substance at several concentrations.
Take `CCO[Si](OCC)(OCC)OCC`: the Potency result was “inactive”.

For the compound `C#C[C@]1(OC(C)=O)CC[C@H]2[C@@H]3CCC4=C[C@@H](OC(C)=O)CC[C@@H]4[C@H]3CC[C@@]21C`, the Potency result is “inactive”.

Consider `O=C(O)c1cc(N=Nc2ccc([N+](=O)[O-])cc2)ccc1O`, for which the Potency result was “inactive”.

In the case of `O=[N+]([O-])c1ccc(O)cc1C(F)(F)F`, the Potency entry was “inactive”.

With `Cc1ccc(C(=O)O)cc1`, the Potency entry was “inactive”.

For the compound `O=C(O)Cc1ccc2c(c1)C(=O)c1ccccc1CO2`, the Potency result was “inactive”.

Consider `c1ccc(C(O[C@@H]2CCCN(CCc3ccc4c(c3)OCO4)C2)c2ccccc2)cc1`, for which the Potency entry was “inactive”.

Regarding `Cc1c2ccccc2c(C)c2c1ccc1ccccc12`, the Potency result is “inactive”.

In the case of `O=c1c(O)c(-c2ccc(O)cc2O)oc2cc(O)cc(O)c12`, the Potency entry is “inactive”.

For `CC(C(=O)O)c1ccc2c(c1)[nH]c1ccc(Cl)cc12` (stereo not given), the Potency entry is “inactive”.

In the case of `Cc1ccc(O)c(O)c1`, the Potency entry is “inactive”.

Turning to `CN(C)c1ccc(C(=C2C=CC(=[N+](C)C)C=C2)c2ccc(N(C)C)cc2)cc1`, the Potency is 7.66 µM (active) and 6.11 µM (active) and 8.41 µM (active).

In the case of `CCOC(=O)c1ccc(C2CCC(NC[C@H](O)COc3ccc(O)c(NS(C)(=O)=O)c3)CC2)cc1` (stereo not given in full), the Potency result is “inactive”.

As for `CCCC(=O)OCCc1ccccc1`, the Potency result was “inactive”.

In the case of `CCc1ccc(Br)cc1`, the Potency entry was “inactive”.

Consider `CN(C)C(=O)COC(=O)Cc1ccc(OC(=O)c2ccc(N=C(N)N)cc2)cc1`, for which the Potency entry is “inactive”.

For the compound `CC(=O)Oc1cc2c(s1)CCN(C(C(=O)C1CC1)c1ccccc1F)C2` (stereo not given), the Potency entry is “inactive”.

As to `C=CCn1c(=O)n(CC=C)c(=O)n(CC=C)c1=O`, the Potency result is “inactive”.

Take `FC(F)(F)c1cccc(Cl)c1`: the Potency entry was “inactive”.

Take `CCC(=O)OC(=O)CC`: the Potency result was “inactive”.

`C#Cc1ccc(-c2ccccc2F)cc1`: the Potency entry is “inactive”.

In the case of `O=S(=O)(O)c1ccccc1/C=C/c1ccc(-c2ccc(/C=C/c3ccccc3S(=O)(=O)O)cc2)cc1`, the Potency entry was “inactive”.

Regarding `OC12N=C(c3ccccc3)SC1Cc1cc(Cl)ccc12` (stereo not given), the Potency result is “inactive”.

As to `Nc1nc(-c2ccccc2)cs1`, the Potency result was “inactive”.

`CC(=O)OCC=C(C)C`: the Potency entry was “inactive”.

As for `COc1ccc(-c2coc3cc(O)ccc3c2=O)cc1`, the Potency entry is “inactive”.

As to `CCCCC(CC)CN1CN(CC(CC)CCCC)CC(C)(N)C1` (stereo not given), the Potency entry is “inactive”.

Consider `CCN(CC)C(=O)c1cc(S(=O)(=O)Cc2ccccc2)c(N2CCC(c3ccccc3)CC2)cc1N(CC)CCN(C)C`, for which the Potency is 24.1 µM (active).

As for `CNC(=O)c1ccccc1Sc1ccc2c(/C=C/c3ccccn3)n[nH]c2c1`, the Potency result was “inactive”.

As to `CCCCCC/C=C\CCCCCCCC(=O)O`, the Potency entry was “inactive”.

As for `CC1(C)CCC[C@]2(C)[C@H]3CCO[C@]3(C)CC[C@@H]12`, the Potency result is “inactive”.

For the compound `O=C(O)CN(CCN(CC(=O)O)CC(=O)O)CC(=O)O`, the caspase-3/7 activation was -0.0599% [at 3.27 µM].

As to `COc1cccc2c1C(=O)c1c(O)c3c(c(O)c1C2=O)C[C@@](O)(C(C)=O)C[C@@H]3O[C@H]1C[C@H](N)[C@H](O)[C@H](C)O1`, the Potency is 4.89 µM (active) and 6.68 µM (active).

`COc1cc2nc(N3CCN(C(=O)c4ccco4)CC3)nc(N)c2cc1OC`: the caspase-3/7 activation is 0.614% [at 19 µM].

For `CC(C)(C)CC(C)(C)c1ccc(Nc2ccc(C(C)(C)CC(C)(C)C)cc2)cc1`, the caspase-3/7 activation was 2.02% [at 8.39 µM].

`S=C([S-])NCCNC(=S)[S-].S=C([S-])NCCNC(=S)[S-].[Mn+2].[Zn+2]`: the Potency result is “inactive”.

Turning to `OC[C@H]1O[C@H](O[C@H]2O[C@H](CO)[C@@H](O)[C@H](O)[C@H]2O)[C@H](O)[C@@H](O)[C@@H]1O`, the Potency entry is “inactive”.

Consider `O=c1oc2cc(O)ccc2c2oc3cc(O)ccc3c12`, for which the Potency result is “inactive”.

`C=Cc1ccccc1C=C`: the Potency result is “inactive”.

As for `CCCC(=O)OCOC(=O)C1=C(C)NC(C)=C(C(=O)OC)C1c1cccc(Cl)c1Cl` (stereo not given), the Potency entry was “inactive”.

These data come from PubChem BioAssay (Tox21).
